# In the library only some 2.3% were active in any assay of this set; here they are far more common.
# IDH1 R132H inh – human IDH1 R132H inhibition; 390,000 tested, 0.093% active; Potency, µM (doses to about 76.6 µM), usual class: inhibitors; O75874; IDH1-R132H enzyme, NADPH consumption, diaphorase/resazurin fluorescence; also: nearly all actives have a fitted effect of over 65% in size
# Target sequence (O75874 whole entry R132H, stated change not applied): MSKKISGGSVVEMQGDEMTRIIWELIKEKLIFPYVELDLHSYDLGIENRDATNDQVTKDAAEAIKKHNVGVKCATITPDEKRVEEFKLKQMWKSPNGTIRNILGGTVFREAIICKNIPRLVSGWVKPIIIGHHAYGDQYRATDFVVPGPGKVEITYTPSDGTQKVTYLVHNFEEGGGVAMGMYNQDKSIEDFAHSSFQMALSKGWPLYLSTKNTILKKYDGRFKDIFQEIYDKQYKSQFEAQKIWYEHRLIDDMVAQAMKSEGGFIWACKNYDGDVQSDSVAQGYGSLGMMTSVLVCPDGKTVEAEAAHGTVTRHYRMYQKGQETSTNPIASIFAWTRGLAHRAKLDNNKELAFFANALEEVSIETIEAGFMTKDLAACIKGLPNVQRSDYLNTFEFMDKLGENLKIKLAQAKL
#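 IDH1-R132H (0.5 ug/mL) preincubated 30 min with compound, then NADPH (0.016 mM) and alpha-KG (2 mM) added; 80 min at RT, pH 7.5. Remaining NADPH coupled via diaphorase/resazurin to fluorescence (540/590 nm); concentration-response curves normalized to no-enzyme control.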
# Nrf2 inh – blocks Nrf2 signaling. A549 ARE-Fluc reporter, luciferase luminescence, 18-24 h. Potency, µM (doses to about 46 µM), hits mostly inhibitors. 360,000 tested, 2.1% active. AID 504444; also: nearly all actives have a fitted effect of over 60% in size
#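 Quantitative HTS in A549 cells stably bearing an antioxidant response element-firefly luciferase construct. Inhibition of Nrf2-driven transcription was scored by luminescence after 18-24 h of compound exposure at 37 °C.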
# Nrf2 ARE act – activates Nrf2 signaling; AREc32 ARE-luciferase reporter (MCF7-derived line), luminescence, 24 h; Potency, µM (highest dose often 46.1 µM), hits mostly activators; 410,000 tested, 0.31% active; AID 624171; also: nearly all actives have a fitted effect of over 65% in size
#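 Luciferase luminescence (Steady-Glo, 30 min at room temperature) served as the read-out of ARE activation in AREc32 cells treated with compounds for 24 hr at 37 deg C.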
# Apoferritin bind – candidate novel general anesthetic via apoferritin binding. P02791. apoferritin/1-aminoanthracene competitive binding, fluorescence. Potency, µM (doses to about 77.5 µM), actives largely listed as inhibitors. 350,000 tested, 0.074% active. AID 485281; also: nearly all actives have a fitted effect of over 20% in size
# Target sequence (P02791 2-175 limits assumed): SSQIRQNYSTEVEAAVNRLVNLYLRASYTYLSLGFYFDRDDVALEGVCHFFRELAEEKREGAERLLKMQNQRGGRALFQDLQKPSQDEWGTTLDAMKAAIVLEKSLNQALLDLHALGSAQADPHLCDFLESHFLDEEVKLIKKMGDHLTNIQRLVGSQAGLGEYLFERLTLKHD
#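 Probe: 1-aminoanthracene (50% saturated, PBS). Protein: horse-spleen apoferritin, 10 uM. Incubation: 10 min, room temperature. Detection: 380 nm excitation, 535 nm emission. Analysis: normalized response, four-parameter Hill.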
# A549 tox – kills or reduces viability of A549 cells in Nrf2 counter-screen. Potency, µM (doses to about 46 µM), usual class: inhibitors. 390,000 tested, 0.16% active. AID 504648. A549 ARE-Fluc cells, CellTiter-Fluor viability, 18-24 h
#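 A549 ARE-Fluc cells in 5% FBS OPTI-MEM, 5000 cells/well, rested 2 h then exposed to compounds in concentration-response for 18-24 h at 37 °C. Viability by CellTiter-Fluor fluorescence (Ex 405/Em 525) after 30 min; luciferase luminescence (BugLite, 15 min, RT) read afterwards.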
# Giardia killer – Giardia lamblia killing. Giardia lamblia trophozoite viability. activity change, % at 7.66 µM, hits read low. 340,000 tested, 0.15% active; in the data active = activity change below about -80%; inconclusive = between about -30% and that limit;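 also: parasites exposed to compound for two days anaerobically before the ATP read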
#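 Media and compound were dispensed first, then trophozoites at 100 cells/well; plates sat 48 hrs at 37 deg C without oxygen before ATP luminescence reagent was added and read after 15-30 min at room temperature.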
# Hits are given with their value; i = inactive; ? = inconclusive; nt = not tested or not shown; [ ] = remark or other dose. Unless noted, calls follow the shape of the dose curve; as a rule, active = well fitted curve in the direction sought with a large enough effect; inconclusive = small, poorly fitted or top-dose-only effect, or another doubt; inactive = no such curve, though single readings can be large; an effect the other way counts as inactive or inconclusive.
SMILES,IDH1 R132H inh,Nrf2 inh,Nrf2 ARE act,Apoferritin bind,A549 tox,Giardia killer
Cc1cc2n(n1)C(c1ccc(O)cc1)Nc1ccccc1-2 (configuration not stated),i,18µM,i,i,nt,i
CC(=O)Nc1ccc(S(=O)(=O)N2CCN=C2SCc2ccc([N+](=O)[O-])cc2)cc1,i,8.2µM,i,?,i,i
C=C(CN(C)C)C(=O)c1ccc(OC2OC(COC(C)=O)C(OC(C)=O)C(OC(C)=O)C2OC(C)=O)cc1 (configuration not stated),i,?,?,nt,?,i
CCOc1ccccc1-c1nnc2n1N=C(c1cc(OC)ccc1OC)CS2,nt,i,nt,i,i,nt
Cc1ccc2cc(CCNS(=O)(=O)c3ccc(Br)cc3)c(=O)[nH]c2c1C,i,23µM,i,i,i,i
O=C(O)Cc1c(-c2ccccc2)c2cc(Cl)ccc2[nH]c1=O,i,i,i,i,i,i
N/C(=N\OC(=O)c1cccc(Cl)c1)c1cccnc1,i,?,?,i,i,i
CC1CC(C)CN(c2nc(NCc3ccco3)nc(N)c2[N+](=O)[O-])C1 (configuration not stated),i,23µM,i,i,i,i
COc1cc(CNc2ccc(CNc3ncn[nH]3)cc2)ccc1OCC(=O)NC(C)(C)C,i,16µM,i,i,i,i
c1coc(-c2nc3ccccc3nc2-c2ccco2)c1,i,i,10µM,i,i,i
CCOC(=O)C1CCN(C(c2ccc(C)cc2)c2sc3nc(-c4ccco4)nn3c2O)CC1 (configuration not stated),i,nt,i,i,i,nt
O=C(N/N=C\c1ccc(CNS(=O)(=O)c2ccccc2)o1)C(=O)Nc1ccc(F)cc1,i,i,i[9.22 µM],i,i,i
Cc1ccc(Nc2ccc([N+](=O)[O-])nc2[N+](=O)[O-])cc1,i,?,?,i,?,-96
CCOC(=O)c1cc(-c2ccc3c(c2)OCCO3)nc2c1c(C)nn2CCC#N,i,21µM,i,i,i,i
CCOc1ncccc1C(=O)Nc1ccc(S(=O)(=O)NC2=NCCCCC2)cc1,i,?,i,i,i,i
Cc1ccc(C)c(C(=O)COc2ccccc2[N+](=O)[O-])c1,i,i,22µM,i,i,?
CC(C)(C)OC(=O)CNC(=O)c1[nH]cnc1C(=O)NCCCCCN,i,i,i,nt,i,i
COCCNc1oc(/C=C/c2ccccc2)nc1C#N,i,?,i,i,i,i
COc1ccc(OC)c(C(=O)COC(=O)c2ccccc2O)c1,i,i,13µM,?,i,i
CN(C)CCOc1ccc2c(c1)C(=O)C(=Cc1ncc([N+](=O)[O-])n1C)C2,i,nt,i,nt,nt,nt
COc1ccccc1-c1nnc(NC(=O)c2ccc(S(=O)(=O)N(C)C)cc2)o1,i,?,i,i,i,i
O=C1NC[C@@H](c2ccccc2)OC(=O)[C@H](Cc2ccc(F)cc2)C/C=C\C[C@@H]1CC(=O)N(CCO)Cc1ccccc1,i,26µM,i,nt,?,i
c1ccc(-c2csc3ncnc(NCCN4CCOCC4)c23)cc1,i,15µM,i,i,i,i
COc1ccccc1N=Cc1c(C)c(C#N)c2[nH]c3ccccc3n2c1=O,i,i,i,i,i,i
Cc1ccc(-c2csc3ncnc(NCCN4CCOCC4)c23)cc1,i,?,i,i,i,i
SMILES,IDH1 R132H inh,Nrf2 inh,Nrf2 ARE act,Apoferritin bind,A549 tox,Giardia killer
CCc1cccc(NC(=O)C2CCN(S(=O)(=O)c3cccc(-c4noc(C)n4)c3)CC2)c1,i,nt,i,i,i,nt
CS(=O)(=O)Nc1ccc(C(=O)Nc2cccc([N+](=O)[O-])c2)cc1,i,i,6.3µM,i,i,i
COC(=O)c1c(N)n(-c2cc(Cl)cc(Cl)c2)c2nc3ccccc3nc12,i,i,i,i,i,nt
COc1cc(/C=N/NC(=O)c2nnn(-c3nonc3N)c2C(C)C)ccc1OCc1ccc(F)cc1,i,16.4µM,i,i,?,i
Cc1ccc(CC(=O)N2CCN(c3ccc([N+](=O)[O-])cc3)CC2)cc1,i,21µM,i,?,?,i
CCOc1ccc(-c2nnc(SCC(=O)Nc3cccc(OC)c3)nc2-c2ccc(OCC)cc2)cc1,i,nt,i,i,i,nt
COc1cccc(CN(C)C(=O)CNC(=O)c2sc3ccccc3c2Cl)c1OC,i,25.9µM,i,nt,i,i
Cc1ccc(Cn2c(CNS(=O)(=O)c3ccc(C(C)(C)C)cc3)nc3cccnc32)cc1,i,nt,i,i,i,nt
CCN1CCN(c2ncnc3c2cnn3-c2ccc(F)cc2)CC1,i,nt,i,i,i,nt
COc1ccc(C(=O)Nc2ccc(OC)c([N+](=O)[O-])c2)cc1Br,i,21µM,i,?,i,i
S=c1[nH]nc(COc2ccccc2)n1/N=C/C=C/c1ccco1,i,i,12.6µM,i,i,i
O=C(CSc1nc(=O)n(Cc2ccncc2)c2c1CCC2)Nc1cccc(F)c1,i,nt,i,i,i,nt
O=C(NCCc1ccc(Cl)cc1)C(=O)NCC(c1cccs1)S(=O)(=O)c1ccccc1 (configuration not stated),i,nt,i,i,i,nt
CCNC(=O)c1c(NC(=O)c2nc(S(=O)(=O)CC)ncc2Cl)sc2c1CCCC2,i,21µM,i,i,21µM,nt
CCc1cccc(NC(=O)C(Cc2ccccc2)n2cccc2)c1 (configuration not stated),i,20.6µM,i,i,i,nt
CNC(=O)C1CCC(Cn2c(=O)c3sccc3n(CC(=O)NCc3ccc(C)cc3)c2=O)CC1 (configuration not stated),i,?,i,i,i,nt
CCN(CC)S(=O)(=O)c1ccc(N2CCN(c3ccccc3O)CC2)nc1,i,18µM,i,i,i,i
Cc1ccc(NC(=O)Nc2ccc3c(c2)N(C)C(=O)c2ccccc2S3)c(C)c1,i,i,i,?,i,nt
CC[C@H](C)[C@H](NC(=O)CNC(=O)[C@H](C)NC(=O)[C@H](C)N)C(=O)NCC(=O)N[C@H](C(=O)N[C@@H](CC(C)C)C(=O)N[C@H](C(=O)N[C@H](C(=O)O)C(C)C)[C@@H](C)O)[C@@H](C)CC,nt,nt,nt,i,nt,nt
Cc1ccccc1-c1noc(CSc2nc3ccccc3[nH]2)n1,i,18µM,i,?,i,nt
Cc1ccc(-c2csc3ncnc(Oc4ccc5c(C)cc(=O)oc5c4)c23)cc1,i,i,i,i,i,i
NC(=O)C1CCCN(C(=O)c2[nH]c(C(F)(F)F)nc2-c2ccccc2)C1 (configuration not stated),nt,nt,i,nt,nt,nt
Cc1ccc(Cl)cc1N1CCN(Cc2nnc(-c3ccc4c(c3)OCO4)o2)CC1,i,20.6µM,i,i,i,nt
C=CC[C@@H](CC(=O)N(CCO)Cc1ccccc1)C(=O)N[C@@H](COC(=O)[C@H](CC=C)CC(=O)OC(C)(C)C)Cc1c[nH]c2ccccc12,i,23µM,i,nt,?,i
CC[n+]1ccccc1/C=C/c1ccc(N(C)C)cc1,i,5.8µM,i,i,10.3µM,i

# From PubChem BioAssay
